Experimental data reported in PubChem BioAssay AID720711 (National Center for Advancing Translational Sciences (NCATS), 2013).
Hit rate of the full screen: of about 360,000 compounds, about 290 (0.081%) were called active. Calls come from the whole dose curve; as a rule, active = well fitted activation curve with a large enough effect; inconclusive = small, poorly fitted or top-dose-only effect; inactive = no such curve, though single readings can be large or run the other way. Shown is part of a subset that was picked to be rich in actives.

What follows are molecules tested against Rap guanine nucleotide exchange factor 4 (Homo sapiens) (UniProt Q8WZA2) (assay: qHTS for Agonist of cAMP-regulated guanine nucleotide exchange factor 4 (EPAC2): primary screen). Details: biochemical qHTS; Potency: EPAC2 activation; series mostly up to 154 µM; activation: at the top concentration.
From the text: In multi-cellular eukaryotic organisms, the effects of cAMP are transduced by two ubiquitously-expressed intracellular cAMP receptors, the classic protein kinase A/cAMP-dependent protein kinase (PKA/cAPK) and the more recently discovered exchange protein directly activated by cAMP/cAMP-regulated guanine nucleotide exchange factor (EPAC/cAMP-GEF). Both PKA and EPAC are ubiquitously expressed in all tissues, and an increase in intracellular cAMP levels will lead to the activation of both PKA and EPAC. Therefore, careful dissections of the individual role and relative contribution of EPAC and PKA within the overall cAMP signaling in various model systems are critical for further elucidating the mechanism of cAMP signaling. To date no EPAC-specific antagonists and agonist, as well as isoform-specific agonists have been reported, and developing EPAC-specific pharmacological probes to determine the physiological functions that EPAC play in the overall cAMP-mediated signaling remains a major challenge within the research field. Furthermore, identified regulators of EPAC may lead to new mechanism-based therapeutic strategies specifically targeting the EPAC / cAMP-signaling components as EPAC has been implicated to play important roles in major human pathological conditions such as diabetes, heart disease, and cancer.
This qHTS will be used to screen the Molecular Libraries Small Molecule Repository (MLSMR) as a concentration-titration series using the NCGC unique quantitative screening (qHTS) platform to find activators for EPAC2. In addition, this assay will also be used as a counterscreen for the EPAC1 qHTS. This fluorescent based assay is developed and validated for EPAC2 that measures exchange using EPAC effector Rap1 complex with BODIPY-GDP, a GDP analog with a tethered fluorophores. Activators are identified by monitoring the change in fluorescence signal as the exchanged free BODIPY-GDP has a reduced fluorescence compared to Rap1-bound BODIPY-GDP. […] in signal (activation) is the desired outcome for the EPAC2 agonist while no activity in this assay is desired for the EPAC1 agonist counterscreen.
[1] de Rooij, J., Zwartkruis, F. J., Verheijen, M. H., Cool, R. H., Nijman, S. M., Wittinghofer, A., and Bos, J.L. (1998) Nature 396, 474-477
[2] Kawasaki, H., Springett, G. M., Mochizuki, N., Toki, S., Nakaya, M., Matsuda, M., Housman, D. E., and Graybiel, A. M. (1998) Science 282, 2275-2279
NIH Chemical Genomics Center [NCGC]
NIH Molecular Libraries Probe Centers Network [MLPCN]
Assay Submitter (PI): Xiaodong Cheng, The University of Texas, Medical Branch
Briefly, three uL of reagents (100 nM EPAC2, 250 nM RAP1B-BODIPY-GDP, 50 uM GDP) were dispensed into a 1536-well Greiner black solid-bottom medium binding assay plate. Controls and test compounds (23 nL) were transferred to the plate via a Kalypsys pin tool equipped with a 1536-pin array. The plates were centrifuged at 1,000 rpm for 15 seconds followed by 5 minute incubation at room temperature. The assay plates were read at 5 minute intervals for 30 minutes in the ViewLux plate reader using 480nm excitation and 540nm emission filters. The results were normalized to the agonist positive control of 6.5 mM cAMP.
Note: nearly all actives have a fitted effect of over 50% in size.
Potency is the fitted concentration of half-maximal effect.

Sequence of Rap guanine nucleotide exchange factor 4 (Homo sapiens) (Q8WZA2 whole entry, looked up): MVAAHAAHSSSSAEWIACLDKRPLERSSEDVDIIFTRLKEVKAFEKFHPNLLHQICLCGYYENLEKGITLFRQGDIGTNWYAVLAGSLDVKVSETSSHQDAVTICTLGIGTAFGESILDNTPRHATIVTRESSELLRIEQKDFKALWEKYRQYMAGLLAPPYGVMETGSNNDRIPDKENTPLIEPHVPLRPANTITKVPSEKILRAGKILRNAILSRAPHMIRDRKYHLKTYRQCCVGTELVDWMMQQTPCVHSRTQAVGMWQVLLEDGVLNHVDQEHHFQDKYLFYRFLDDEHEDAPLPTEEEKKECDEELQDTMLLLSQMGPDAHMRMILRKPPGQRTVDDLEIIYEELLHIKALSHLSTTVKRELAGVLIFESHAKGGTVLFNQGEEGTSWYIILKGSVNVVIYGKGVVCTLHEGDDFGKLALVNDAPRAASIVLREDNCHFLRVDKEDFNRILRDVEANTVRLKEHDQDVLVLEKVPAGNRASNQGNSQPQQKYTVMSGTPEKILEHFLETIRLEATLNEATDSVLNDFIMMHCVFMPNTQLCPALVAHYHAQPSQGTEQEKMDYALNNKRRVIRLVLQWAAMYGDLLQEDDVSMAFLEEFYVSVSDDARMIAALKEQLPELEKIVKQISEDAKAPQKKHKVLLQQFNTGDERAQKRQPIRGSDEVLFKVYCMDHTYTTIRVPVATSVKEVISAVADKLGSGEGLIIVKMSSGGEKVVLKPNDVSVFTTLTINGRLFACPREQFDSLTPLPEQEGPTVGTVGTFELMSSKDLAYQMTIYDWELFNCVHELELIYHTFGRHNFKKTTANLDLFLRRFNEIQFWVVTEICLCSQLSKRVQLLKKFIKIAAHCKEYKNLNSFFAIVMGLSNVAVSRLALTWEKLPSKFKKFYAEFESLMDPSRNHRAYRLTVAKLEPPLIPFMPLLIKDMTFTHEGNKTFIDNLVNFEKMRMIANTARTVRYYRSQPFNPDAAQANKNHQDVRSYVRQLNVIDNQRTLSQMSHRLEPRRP

activation, inactive:
COc1ccc(N2C(=O)NC(NS(=O)(=O)c3ccc(Cl)cc3)(C(F)(F)F)C2=O)cc1 (configuration not stated) 10.6%
Cn1ccs/c1=N\S(=O)(=O)c1ccc(C(C)(C)C)cc1 -12.9%
CCc1nc2sc3c(Cl)ncnc3c2c2c1CCCC2 10.5%
COc1ccc(C)c(Cn2c(-c3nonc3N)nc3ccccc32)c1 -7.07%
C[C@@H](C(=O)N1CCNCC1)n1cc(CCC(=O)O)nn1 3.88%
Cc1cc(C)c2oc(C(=O)Nc3ccc(S(=O)(=O)Nc4nccc(C)n4)cc3)cc(=O)c2c1 -3.06%
CCOC(=O)c1cnn(Cc2ccccc2Cl)c1N 1.13%
Cc1ccc(C(CNC(=O)Nc2ccccc2)N2CCN(C)CC2)cc1 (configuration not stated) 6.7%
CCCN(CC(=O)Nc1ccc(C(N)=O)cc1)CC(=O)Nc1ccccc1C 3.61%
CC1CCN(c2ccc3c(c2)S(=O)(=O)c2cc(C(=O)O)ccc2C3=O)CC1 3%
Cc1ccc(S(=O)(=O)N2[C@@H](Cc3ccccc3)CO[C@H]2CC(=O)OCc2ccccc2)cc1 12.3%
COc1ccc(CNC(=O)C[C@H]2C[C@H](C(=O)N3CCOCC3)[C@@]3(CCC4CCCC4)c4[nH]c5ccc(Cl)cc5c4CCN3C2=O)cc1OC -2.39%
O=C1/C(=C/c2coc3ccc(O)cc3c2=O)SC(=S)N1c1ccccc1 1.65%
COc1ccccc1CNS(=O)(=O)c1cc2c3c(c1)CCC(=O)N3CCC2 11.2%
COC(=O)c1ccc([C@@H](O)[C@H](C)C(=O)CC(=O)OC(C)(C)C)cc1 7.76%
Cc1sc2ncn(CC(=O)NCCN(C)C)c(=O)c2c1S(=O)(=O)N1CCC(C)CC1 1.43%
Cc1nc2ccc(S(=O)(=O)N(C)CC(=O)NC(C)c3ccccc3)cc2s1 (configuration not stated) -5.42%
COc1ccc(NS(=O)(=O)c2cc(NC(=O)CC(=O)c3ccc([N+](=O)[O-])cc3)ccc2C)cc1 -1.43%
CC(Sc1ccccc1F)C(=O)Nc1cccc(S(=O)(=O)N2CCOCC2)c1 (configuration not stated) 7.49%
Cc1ccc(NC(=S)N2CCCC(c3ccccc3)=N2)cc1 11.6%
O=CN1CCN(C(=O)c2ccc(Br)o2)CC1 -4.45%
CC(=O)NC12CC3CC(C1)CC(C(=O)N1CCN(S(=O)(=O)c4cccs4)CC1)(C3)C2 -5.25%
Cc1ccc2c(CC(=O)NCc3cccs3)coc2c1 3.95%
O=[N+]([O-])c1ccc(CN2CC(N3CCC(c4ccccc4)CC3)CS2(=O)=O)cc1 (configuration not stated) 12.6%
CN(CCNC(=O)c1cc2c(-c3ccccc3F)nn(C)c2s1)C1CCCCC1 12%
Cc1cccc(OCc2nnc(SCc3nc4cc(C(F)(F)F)ccc4c(=O)[nH]3)o2)c1 -6.74%
COc1ccc(-c2[nH][nH]c(=O)c2NC(=O)c2ccc([N+](=O)[O-])cc2)cc1 2.41%
COC(=O)[C@]12CCCCC=C1N(Cc1ccco1)C(=O)[C@H](CC(=O)NCCCCc1ccccc1)C2 5.99%
CC(C)C(NC(=O)OCc1ccccc1)C(=O)OCC(=O)N1C(C)CCCC1C (configuration not stated) 11.3% [at 15.6 µM, 100% = 6.5 mM cAMP response]
O=C(C1CCC1)N1CCN(S(=O)(=O)c2ccc([N+](=O)[O-])cc2)CC1 4.71%
Cc1cc(C)c(S(=O)(=O)N2C=CC(C(F)(F)F)=NCC2)c(C)c1 6.38%
COCC(=O)N1CCc2ccc(NC(=O)c3ccccc3Cl)cc2C1 5.51%
CC(Oc1ccc(Br)cc1)C(=O)NCC(c1ccco1)N1CCCCC1 (configuration not stated) 14.4%
CC12c3ccccc3C(c3ccccc31)C1C(=O)N(Cc3cccnc3)C(=O)C12 (configuration not stated) 7.76%
CC1(C)CN(CCc2ccccc2)C(=O)[C@H]1CC(=O)Nc1ccc(Br)cc1 2.53%
O=C1CCc2cc(S(=O)(=O)N3CCC(C(=O)NCc4ccccc4Cl)CC3)ccc2N1 -0.988%
CCC(C(=O)NCCC(C)C)N(Cc1ccccc1Cl)C(=O)c1snc(C(N)=O)c1N (configuration not stated) 24%
Cc1ccc(S(=O)(=O)CCC(=O)OCc2ccccc2)cc1 7.04%
CCc1cccc(OC2OC(CO)C(O)C(O)C2NC(C)=O)c1 (configuration not stated) 12.7%
O=C1[C@H]2[C@@H](c3ccc(C(F)(F)F)cc3)N[C@]3(CCCN(Cc4ccc(Cl)cc4)C3=O)[C@H]2C(=O)N1Cc1ccccc1 -2.98%
CCOc1ccccc1Nc1nnc(SCC(=O)NCC2CCCO2)s1 (configuration not stated) -2.02%
CC(C(=O)NC1CCCC1)N(c1ccc(Oc2ccccc2)cc1)S(C)(=O)=O (configuration not stated) 9.13%
O=C(O)C1OC(C(=O)O)C2C1C(F)(F)C2(F)F (configuration not stated) 7.38%
CC(=O)[C@@]12O[C@@H]1C[C@H]1[C@@H]3CC[C@H]4C[C@@H](O)CC[C@]4(C)[C@H]3CC[C@@]12C 7.28%
CC1CCC(CN2CCN=C2N(C)C)CC1 (configuration not stated) 12.7%
O=C(Nc1ccc(Br)cn1)C1CCN(S(=O)(=O)c2cccs2)CC1 3.39%
CCN=C1S/C(=C\c2cc(Br)ccc2OCC(=O)OCC)C(=O)N1CC -3.99%
COc1ccc(S(=O)(=O)NCC(c2ccco2)N2CCOCC2)cc1 (configuration not stated) 11.6%
Cc1cc(Cl)c2oc(C(=O)N3CCC(O)(c4ccccc4)CC3)c(C)c2c1 3.33%
Cc1nn(C(C)C(=O)NCCC2=CCCCC2)c(=O)c2nn(-c3ccccc3)c(C)c12 (configuration not stated) 7.66%
NC(=O)c1ccccc1N=Cc1ccc2ccccc2c1 -7.1%
O=C(O)CCCCCCCCc1cn(CN2C(=O)c3ccccc3C2=O)nn1 9.02%
Cc1oc(C)c(C(=O)NCCCC(=O)O)c1C(=O)NCCCC(=O)O 3.93%
Cc1cccc(-c2c(NC(=O)c3ccco3)oc3ccc(Cl)cc3c2=O)c1 6.33%
CN(CC(=O)NCc1ccncc1)S(=O)(=O)c1ccc(Br)cc1 5.36%
CCc1noc(C)c1C(=O)N1CCCC(N2CCN(c3ccc(F)cc3)CC2)C1 (configuration not stated) 7.4%
CCOC(=O)N1CCC(C(N)=O)CC1 -9.77%
Cc1nc(N)sc1-c1ccccc1 2.75%
CSCc1cc(N(C)C)nc(SCc2ccc(Cl)cc2Cl)n1 12.8%
COc1ccc(CNC(=O)c2ccc(-c3cccnc3)c3ccoc23)cc1OC 5.81%
Cc1sc2ncn(CC(=O)NCCCC(=O)N3CCN(c4ccccc4F)CC3)c(=O)c2c1C 10.3%
O=C(COC(=O)c1c(Cl)cccc1Cl)Nc1cccc(S(=O)(=O)NC2=NCCCCC2)c1 5.96%
O=S(=O)(NCc1ccccc1Cl)c1cnc[nH]1 -3.43%
c1ccc(C[C@H]2CNCCN2CCC23CC4CC(CC(C4)C2)C3)cc1 8.44%
Cc1cc2c(cc1C)NC(c1ccccn1)C1=C(CC(C)(C)CC1=O)N2 (configuration not stated) 0% [at 15.6 µM, 100% = 6.5 mM cAMP response]
CC(=O)Oc1ccc(-c2cccc(C(=O)N3CCCCC3)c2)cc1 4.17%
CCCCCC(=O)N1CCN(S(=O)(=O)c2ccc3c(c2)OCCCO3)CC1 3.1%
Cc1ccc(CNC(=O)c2ccc3c(c2)S(=O)(=O)c2ccccc2C3=O)cc1 -4.01%
CCN(C(=O)C1CCCN(c2nc(-c3ccc(OC)cc3)no2)C1)c1ccc(OC)cc1 (configuration not stated) 13.2%
Cc1nnc(N(Cc2ccco2)C(=O)c2ccno2)s1 2.05%
CCN(CC(=O)Nc1cccc(S(N)(=O)=O)c1)Cc1nc2ccccc2c(=O)[nH]1 5.9%
O=C1C=C(c2ccnc3cc(Cl)ccc23)C[C@@H](c2ccc3c(c2)OCO3)C1 3.59%
O=C(CCc1ccccc1)Nc1ccnn1C1CCN(Cc2ccc(OCCO)cc2)CC1 4.75%
CC(C)(C)OC(=O)NC(Cc1ccccc1)C(=O)NC(CSC1CCCCO1)C(=O)NN (configuration not stated) -5.29%
CC(C)(C)[C@H]1C=C(C(=O)NCc2ccccc2)O[C@@H](OCc2ccc(CO)cc2)C1 9.55%
CCOC(=O)c1c(NC(=S)Nc2ccccc2)sc2c1CCN(C)C2 0.898%
N#CCCn1cnc2ccccc21 5.55%
COc1ccc(NC(=O)N(C)C[C@H]2Oc3ncc(C#C[C@@H](C)O)cc3C(=O)N([C@H](C)CO)C[C@H]2C)cc1 6.02%
CCOC(=O)c1ccccc1NC(=O)c1c(N)n(C)c(=O)[nH]c1=O 19.8%
COC(C(=O)NCc1ccccc1C)c1ccccc1 (configuration not stated) -2.29%
CCOC(=O)NC(C(F)(F)F)(C(F)(F)F)P(=O)(c1ccccc1)c1ccccc1 3.46%
CN(C)NC(=O)c1csnc1-c1c(Cl)cccc1Cl 13.8%
Cn1c(=O)c2c(nc(N3CCCCCC3)n2CC(O)COc2ccc(Cl)cc2)n(C)c1=O (configuration not stated) -12.2%
COc1cc(C(=O)NCC(=O)NCCSc2ccc(Br)cc2)cc(OC)c1OC 1.02%
CC1Cc2ccccc2N1S(=O)(=O)c1c(N)n(C)c(=O)n(C)c1=O (configuration not stated) 2%
CCN(Cc1ccccc1)S(=O)(=O)c1cc(C(=O)O)ccc1OC 4.83%
N#CCCN1CCN(S(=O)(=O)c2ccc(S(=O)(=O)NC3CC3)cc2)CC1 9.89%
CCO[C@@H]1OC(C(=O)N2CCOCC2)=C[C@H](C)[C@H]1CCCO 1.25%
CCO[C@@H]1OC(C(=O)NC2CC2)=C[C@H](C)[C@H]1CCCO 5.29%
CCCOc1ccc(Cc2c(Cl)nc(SC)nc2NC)cc1 14.3%
CN(CCc1ccccn1)C(=O)c1ccc(OC2CCN(CCc3ccccc3)CC2)cc1 -1.49%

Potency, active:
Cc1cc2nc3c(=O)n(Cc4ccccc4)c(=O)[nH]c3nc2cc1N 112 µM
C[n+]1ccc(/C=C/c2c[nH]c3ccccc23)cc1 100 µM
CCN(CC)CCCC(C)n1c2nc(=O)[nH]c(=O)c-2nc2cc(Cl)ccc21 (configuration not stated) 100 µM
COc1ccc(-c2onc3ccc(C(C)=O)cc23)cc1 50.1 µM
CCOC(=O)/C(C#N)=C/c1ccc(N2CCN(Cc3ccccc3)CC2)cc1 89.1 µM
CCOC(=O)c1cc2n(c1N)-c1ccccc1C2=O 89.1 µM
